Assay: NFkB reporter suppression in cystic fibrosis bronchial cells – cell-based, uHTS hits, panel, cytotoxicity readout, dose response (AID 624344)
Conditions: CF bronchial epithelial cells, PAF-induced NFkB reporter inhibition, with PAF, run 1; at 79 µM (top of the series) unless noted
For Cn1c(N2CCN(C(c3ccccc3)c3ccccc3)CC2)nc2c1c(=O)[nH]c(=O)n2C, the inhibition was 108%. For CCn1c(=O)c2c(cnn2C)c2ccccc21, the inhibition was 117%. Work on Cc1ccc(NC(=O)c2ccccc2NS(=O)(=O)c2ccc(Cl)s2)cc1S(=O)(=O)N1CCOCC1 yielded an inhibition of 111%. O=C1NC(=S)N/C1=C\c1cccnc1 showed an inhibition of 99.3%. Cc1cc(C)c(C#N)c(SCC(=O)c2ccc(Cl)cc2Cl)n1 gave an inhibition of 111%. In the case of COc1ccc2c(c1OC)C(=O)N1c3ccccc3C(=O)N(c3ccccc3)C21 (stereo not given), the inhibition is reported as 112%. With Cc1cc(C)c(O)c(CN(C)Cc2cc(Cl)cc(Cl)c2O)c1 the inhibition was 109%. O=C(Nc1ccc2ccccc2c1)c1ccccc1O showed an inhibition of 102%. Compound C[C@@H]1CC=C[C@H]2[C@H]1C(=O)N(Cc1ccccc1)[C@H]2c1ccc2ccccc2c1Br has an inhibition of 110%. In the case of Cc1ccnc(NC(=O)Cc2ccc(-c3ccccc3)cc2)c1, the inhibition is reported as 111%. Compound Cc1cccc(NC(=O)Nc2ccc(C#N)cc2)n1 has an inhibition of 103%. Nc1ncnc(Sc2ccc(Cl)cc2)c1[N+](=O)[O-] showed an inhibition of 101%. With N#CC(C#N)=C1SC(=Nc2ccccc2)C(=Nc2ccccc2)N1c1ccccc1 the inhibition was 98.5%. Compound CCOc1ccccc1N1CCN(C(=O)c2cc(-c3cc(OC)ccc3OC)nc3ccccc23)CC1 has an inhibition of 107%. Compound Cc1ccc(C(C(=O)NCc2ccccc2)N(Cc2cccs2)C(=O)c2ccc3c(c2)OCCO3)cc1 (stereo not given) has an inhibition of 106%. Compound CC(C)C[C@@H](CN1CCCC1CN1C(=S)NC[C@@H]1Cc1ccc(O)cc1)N1C[C@H](Cc2ccc(O)cc2)N(CC2CCCCCC2)C1=S (stereo not given in full) has an inhibition of 116%. Compound COc1ccc(N(Cc2cc(=O)[nH]c3ccccc23)C(=O)CCl)cc1 has an inhibition of 92.3%. For COc1ccc(NC(=O)c2cc3c(-c4ccc(OC)c(OC)c4)nn(C)c3s2)cc1OC, the inhibition was 107%. For Cc1ccc(Nc2nc3nonc3[nH]c2=O)cc1Cl, the inhibition was 118%. Compound O=C1CC(=O)OC(c2ccc([N+](=O)[O-])cc2)O1 has an inhibition of 101%. Work on CC1C(c2ccccc2)OCCN1C(=S)Nc1ccc(S(=O)(=O)N2CCCCC2)cc1 (stereo not given) yielded an inhibition of 100%. Compound COc1ccc(C(=O)Nc2cccc(NC(=O)c3ccc(OC)c(OC)c3)n2)cc1OC has an inhibition of 106%. In the case of COc1ccc2nc(Nc3nc(CSc4nc5ccccc5[nH]4)cc(=O)[nH]3)nc(C)c2c1, the inhibition is reported as 108%. With COc1ccc(OC)c(N(CCN2C(=O)c3ccccc3C2=O)C(=O)CCl)c1 the inhibition was 106%. For C=C1C(=O)[C@]23C[C@H]1CC[C@H]2[C@]1(C)[C@@H](O)CC[C@@](C)(C(=O)O)[C@H]1C[C@@H]3O, the inhibition was 98.4%. With CC(=O)Oc1ccccc1C(=O)Oc1ccc(/C=N/n2cnnc2)cc1 the inhibition was 106%. For O=C1Cc2c([nH]c3ccc(Br)cc23)-c2ccccc2N1, the inhibition was 94.6%. Compound COc1ccc2[nH]cc(C(=O)CCl)c2c1 has an inhibition of 96.8%. For O=C(Nc1cccc(Cl)c1)Nc1cc(S(=O)(=O)N2CCCCC2)ccc1Cl, the inhibition was 117%. CC(=O)Nc1nc(C)c(-c2csc(Nc3cccc(C(C)=O)c3)n2)s1 showed an inhibition of 105%. With CCN(CC)CCN(C(=O)CCS(=O)(=O)c1ccccc1)c1nc2c(C)cc(C)cc2s1 the inhibition was 106%. With Cc1ccnc(Nc2nc(-c3sc(C)nc3C)cs2)c1 the inhibition was 107%. In the case of O=C(N/N=C/c1ccccc1Cl)c1[nH]c2ccc(Br)cc2c1-c1ccccc1, the inhibition is reported as 105%. In the case of COc1ccc(C2=Nn3c(nnc3-c3ccncc3)SC2)cc1, the inhibition is reported as 81.7%. Compound COc1ccc(-c2nc(N3CCOCC3)nc3n[nH]c(N)c23)cc1 has an inhibition of 117%. Work on C=C1C(=O)O[C@@H]2[C@H]3O[C@]3(C)CC/C=C(\C)CC[C@@H]12 yielded an inhibition of 101%. Oc1ccc(Br)cc1-c1nc2cnccn2c1NC1CCCC1 gave an inhibition of 101%. O=S1(=O)CC=C(CSC(=S)NC2CCS(=O)(=O)C2)C1 (stereo not given) showed an inhibition of 100%. CCc1ccccc1NC(=O)CN(C)C(=O)Cn1ncc(Cl)c(Cl)c1=O showed an inhibition of 102%. With CCc1cc2c(Sc3nc4ccccc4s3)ncnc2s1 the inhibition was 114%.

Assay: as above
Conditions: CF bronchial epithelial cells, PAF-induced NFkB reporter inhibition, with PAF, run 2; at 79 µM (top of the series) unless noted
Work on Cn1c(N2CCN(C(c3ccccc3)c3ccccc3)CC2)nc2c1c(=O)[nH]c(=O)n2C yielded an inhibition of 104%. Compound CCn1c(=O)c2c(cnn2C)c2ccccc21 has an inhibition of 103%. Work on Cc1ccc(NC(=O)c2ccccc2NS(=O)(=O)c2ccc(Cl)s2)cc1S(=O)(=O)N1CCOCC1 yielded an inhibition of 95.3%. In the case of O=C1NC(=S)N/C1=C\c1cccnc1, the inhibition is reported as 99.2%. Compound Cc1cc(C)c(C#N)c(SCC(=O)c2ccc(Cl)cc2Cl)n1 has an inhibition of 101%. COc1ccc2c(c1OC)C(=O)N1c3ccccc3C(=O)N(c3ccccc3)C21 (stereo not given) showed an inhibition of 102%. Work on Cc1cc(C)c(O)c(CN(C)Cc2cc(Cl)cc(Cl)c2O)c1 yielded an inhibition of 101%. O=C(Nc1ccc2ccccc2c1)c1ccccc1O gave an inhibition of 90.4%. For C[C@@H]1CC=C[C@H]2[C@H]1C(=O)N(Cc1ccccc1)[C@H]2c1ccc2ccccc2c1Br, the inhibition was 93.6%. Cc1ccnc(NC(=O)Cc2ccc(-c3ccccc3)cc2)c1 showed an inhibition of 105%. Compound Cc1cccc(NC(=O)Nc2ccc(C#N)cc2)n1 has an inhibition of 113%. With Nc1ncnc(Sc2ccc(Cl)cc2)c1[N+](=O)[O-] the inhibition was 85.6%. N#CC(C#N)=C1SC(=Nc2ccccc2)C(=Nc2ccccc2)N1c1ccccc1 gave an inhibition of 99.1%. CCOc1ccccc1N1CCN(C(=O)c2cc(-c3cc(OC)ccc3OC)nc3ccccc23)CC1 showed an inhibition of 104%. Cc1ccc(C(C(=O)NCc2ccccc2)N(Cc2cccs2)C(=O)c2ccc3c(c2)OCCO3)cc1 (stereo not given) gave an inhibition of 98.3%. With CC(C)C[C@@H](CN1CCCC1CN1C(=S)NC[C@@H]1Cc1ccc(O)cc1)N1C[C@H](Cc2ccc(O)cc2)N(CC2CCCCCC2)C1=S (stereo not given in full) the inhibition was 101%. In the case of COc1ccc(N(Cc2cc(=O)[nH]c3ccccc23)C(=O)CCl)cc1, the inhibition is reported as 88.4%. In the case of COc1ccc(NC(=O)c2cc3c(-c4ccc(OC)c(OC)c4)nn(C)c3s2)cc1OC, the inhibition is reported as 101%. Cc1ccc(Nc2nc3nonc3[nH]c2=O)cc1Cl showed an inhibition of 104%. O=C1CC(=O)OC(c2ccc([N+](=O)[O-])cc2)O1 showed an inhibition of 94.3%. CC1C(c2ccccc2)OCCN1C(=S)Nc1ccc(S(=O)(=O)N2CCCCC2)cc1 (stereo not given) showed an inhibition of 106%. In the case of COc1ccc(C(=O)Nc2cccc(NC(=O)c3ccc(OC)c(OC)c3)n2)cc1OC, the inhibition is reported as 102%. For COc1ccc2nc(Nc3nc(CSc4nc5ccccc5[nH]4)cc(=O)[nH]3)nc(C)c2c1, the inhibition was 102%. For COc1ccc(OC)c(N(CCN2C(=O)c3ccccc3C2=O)C(=O)CCl)c1, the inhibition was 101%. Work on C=C1C(=O)[C@]23C[C@H]1CC[C@H]2[C@]1(C)[C@@H](O)CC[C@@](C)(C(=O)O)[C@H]1C[C@@H]3O yielded an inhibition of 103%. With CC(=O)Oc1ccccc1C(=O)Oc1ccc(/C=N/n2cnnc2)cc1 the inhibition was 105%. Work on O=C1Cc2c([nH]c3ccc(Br)cc23)-c2ccccc2N1 yielded an inhibition of 80.1%. Compound COc1ccc2[nH]cc(C(=O)CCl)c2c1 has an inhibition of 99.6%. For O=C(Nc1cccc(Cl)c1)Nc1cc(S(=O)(=O)N2CCCCC2)ccc1Cl, the inhibition was 97.2%. Compound CC(=O)Nc1nc(C)c(-c2csc(Nc3cccc(C(C)=O)c3)n2)s1 has an inhibition of 101%. Work on CCN(CC)CCN(C(=O)CCS(=O)(=O)c1ccccc1)c1nc2c(C)cc(C)cc2s1 yielded an inhibition of 115%. Compound Cc1ccnc(Nc2nc(-c3sc(C)nc3C)cs2)c1 has an inhibition of 104%. For O=C(N/N=C/c1ccccc1Cl)c1[nH]c2ccc(Br)cc2c1-c1ccccc1, the inhibition was 109%. With COc1ccc(C2=Nn3c(nnc3-c3ccncc3)SC2)cc1 the inhibition was 76.5%. Compound COc1ccc(-c2nc(N3CCOCC3)nc3n[nH]c(N)c23)cc1 has an inhibition of 104%. C=C1C(=O)O[C@@H]2[C@H]3O[C@]3(C)CC/C=C(\C)CC[C@@H]12 gave an inhibition of 99.4%. In the case of Oc1ccc(Br)cc1-c1nc2cnccn2c1NC1CCCC1, the inhibition is reported as 97.8%. Compound O=S1(=O)CC=C(CSC(=S)NC2CCS(=O)(=O)C2)C1 (stereo not given) has an inhibition of 110%. Work on CCc1ccccc1NC(=O)CN(C)C(=O)Cn1ncc(Cl)c(Cl)c1=O yielded an inhibition of 101%. CCc1cc2c(Sc3nc4ccccc4s3)ncnc2s1 gave an inhibition of 98.3%.

Source: PubChem BioAssay
